Autophagy mod = autophagy modulation, high-content screen; MEF GFP-LC3 puncta imaging; test concentration mostly 10 µM; calls only at 10 µM (by protocol); hit rate 0.98% among 190,000; AID 463193;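 active = percentage of spot-positive cells more than 3 SD above its plate mean, without a fluorescence outlier flag or 80% toxicity; inconclusive = no clear call, values can overlap the other calls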;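 note: spot-positive cell cutoff set from DMSO-treated cells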
WT yeast gro inh = growth inhibition of WT yeast, mitochondrial fusion screen; mitochondrial fusion phenotypic screen, WT strain; inhibition, % at 10 µM; hit rate 2.1% among 190,000; AID 1362; in the data active = inhibition above about 58%; tested in S. cerevisiae
Ins promoter up = MIN6 insulin promoter up-regulation; MIN6 insulin promoter-GFP reporter, high-content imaging; active compounds read high; z-score at 5 µM; hit rate 0.3% among 190,000; AID 1625;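 active = z-score above 3 at 5 µM with at least 500 cells counted in the well; inconclusive = wells under 500 cells, flagged as cytotoxic or low count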
L major viab = inhibitors of Leishmania major promastigote growth; Leishmania major promastigotes, resazurin fluorescence viability; inhibition, % at 10 µM; hit rate 9% among 200,000; in the data active = inhibition above about 50%;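 note: promastigotes grown with compound for 44 hours at 28 °C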
Insulin prom inh = TRM-6 insulin promoter activity inhibition; TRM-6 cells (human fetal islet line), insulin promoter-eGFP reporter, imaging; reporter expression induced with tamoxifen; inhibition, % at 2 µM; hit rate 0.9% among 130,000; AID 1273;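 active = inhibition above the mean plus 3 SD, with well images judged a real hit on visual review, cut at about 60% in these data, passing the limit was not always enough; inconclusive = inhibition over the cutoff but images rejected on review; inactive = inhibition not above the cutoff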
Active calls of the source: *; i = inactive; ? = inconclusive; . = no result shown; + = active, no number. A selection: hits, their analogues and other compounds. The true share with any hit is near 11%.

SMILES | Autophagy mod | WT yeast gro inh | Ins promoter up | L major viab | Insulin prom inh
COc1cc(/C=C/C(=O)O)cc(S(=O)(=O)N2CCc3ccccc3C2)c1OC | i | 2.3 | . | -2.7 | 26.7
Cc1cc(N/N=C/c2ccncc2)nc2ccccc12 | i | 26.2 | -1.27 | 73.3* | -36.8
N/C(Cc1ccc(Cl)cc1Cl)=N\OC(=O)c1ccccc1F | i | 97.1* | -0.02 | -0.1 | 14.3
Oc1c(N=NC(=S)Nc2ccccc2F)c2ccccc2n1Cc1ccccc1Cl | i | 4.5 | -0.08 | 84.2* | .
OCCN1CCN(c2nc(-c3ccccc3)c3cc(Cl)ccc3n2)CC1 | i | 7.1 | -0.95 | 9.7 | -50.0
O=C(c1ccc2c(c1)OCCO2)C1CCN(C(=O)c2ccc(F)c(F)c2)CC1 | i | 6.0 | -1.35 | 57.0* | 16.7
CCOC(=O)Cn1c(=O)oc2cc(S(=O)(=O)NC(C)c3ccccc3)ccc21 (configuration not stated) | i | 10.2 | ? | -3.7 | .
CCOc1ccc(CN2CCN(Cc3cnc(-c4ccccc4)s3)CC2CCO)cc1 (configuration not stated) | i | -1.8 | -0.14 | 86.2* | .
O=C(Nc1nc2nccc(-c3ccccc3)n2n1)C(Cl)(Cl)Cl | i | -8.0 | -0.02 | 53.4* | 23.1
Cc1ccc(CNC(=O)CCC2CCCN(Cc3cccc4ncccc34)C2)o1 (configuration not stated) | i | 3.9 | 0.94 | 2.4 | 33.3
COc1ccc(C2C(C#N)=C(N)Oc3cc(C)[nH]c(=O)c32)cc1OC (configuration not stated) | . | . | -0.07 | . | .
CCc1ccccc1NC(=O)CC1SCCNC1=O (configuration not stated) | i | -12.8 | . | -0.1 | -13.3
Cc1cc(NC(=O)CN2CCN(C/C=C/c3ccccc3)CC2)c([N+](=O)[O-])cc1C | i | 9.3 | -0.2 | 84.6* | 7.4
COc1ccc(N2CCN(Cc3nc4scc(-c5ccccc5)c4c(=O)[nH]3)CC2)cc1 | i | 18.9 | -0.37 | 61.6* | -16.9
COc1ccc(N(C(=O)c2ccn[nH]2)C(C(=O)NC(C)(C)C)c2ccc(F)cc2)cc1 (configuration not stated) | i | -26.4 | . | 80.5* | -53.6
CCC(CC)C(=O)Nc1cccc(C(=O)Nc2ccc(S(N)(=O)=O)cc2)c1 | i | -13.3 | 0.04 | 3.1 | .
CC(=Nc1ccc(C)cc1C)c1sc2ccccc2c1O | i | 79.4* | 3.96* | 10.3 | .
N#Cc1cccc(NC(=O)NCCc2c[nH]c3ccccc23)c1 | i | 7.0 | 0.93 | 90.5* | 10.0
Nc1ccc2nc(SCc3cccc(F)c3)sc2c1 | i | 6.8 | -0.04 | 0.1 | ?
O=C(Nc1ccccc1)c1ccc(S(=O)(=O)N2CCOCC2)cc1 | i | 1.6 | 0.28 | 7.2 | 40.7
Cc1cccc(C)c1-n1c(C)nn(CC2CC2)c1=O | i | -7.8 | -0.35 | -3.3 | .
CCCCN(CC)CCNC(=O)CN1C(=O)COc2ccc(S(=O)(=O)N3CCCC3)cc21 | i | -0.6 | 2.08 | 43.2 | -41.7
CCOc1ccc(NC(=O)c2cc3cc4ccc(OC)cc4nc3o2)cc1 | i | -1.4 | -1.62 | 100.1* | 29.0
O=C(Cn1cccc1C(=O)c1ccccc1)NCc1ccccn1 | i | -19.3 | -0.21 | -5.3 | -38.9
O=C(CSc1ccc(-c2ccccc2)nn1)c1cccs1 | + | 1.9 | 0.67 | 9.6 | .
SMILES | Autophagy mod | WT yeast gro inh | Ins promoter up | L major viab | Insulin prom inh
COc1ccc(NC(=O)[C@@H](NC(=O)c2ccccc2)C(C)C)cc1S(=O)(=O)N1CCCCC1 | i | 9.5 | 0 | 72.4* | 6.7
CC(C)CCN(C)C1CCN(C(=O)Nc2c(F)cccc2F)CC1 | i | 6.0 | 0.19 | -2.6 | .
C=CCNc1ncnc2c1[nH]c1ccccc12 | i | 9.8 | -2.69 | 66.7* | 56.2
CC(=O)N1CCN(c2ccc(S(=O)(=O)N3CCCCC3)cn2)CC1 | i | -3.9 | . | -0.2 | 45.0
CN(CCCN1CCOCC1)Cc1cn(C)nc1-c1ccccc1F | i | 6.3 | -0.08 | -0.6 | .
CCCC(C)C(=O)Nc1ccc(S(=O)(=O)Nc2nccs2)cc1 (configuration not stated) | i | -0.6 | 0.08 | -8.7 | -25.9
CSc1nc2ccccc2cc1/C=C(\C#N)c1cccc(Cl)c1 | + | 32.9 | -0.13 | -1.1 | -18.2
COc1ccc(CNCCC(c2ccc(F)cc2)c2ccc(OC)cc2)cc1 (configuration not stated) | i | 74.8 | -1.22 | 100.4* | -34.5
CCCCNC(=O)c1c[nH]c2ccc(S(=O)(=O)N3CCOCC3)cc2c1=O | i | -13.0 | -0.45 | 0.6 | .
CCOC(=O)C1(CCc2ccccc2)CCN(C(=O)C2CCOCC2)CC1 | i | -1.7 | 0.35 | -5.4 | .
CCOC(=O)c1c(NC(C)=O)sc2c(OCCN(CC)CC)c(Br)ccc12 | i | 31.7 | . | 99.8* | -52.4
COc1cc(C(=O)NNC(=O)c2ccc(NC(=O)C(C)(C)C)cc2)cc(OC)c1OC | i | -9.5 | . | 14.2 | 58.3
O=C(Cn1nnc(-c2ccccc2)n1)N1CCN(S(=O)(=O)c2ccc(Cl)cc2)CC1 | i | -1.4 | 1.64 | 37.2 | -60.0
Oc1ccccc1C(Nc1nccs1)c1ccc2cccnc2c1O (configuration not stated) | . | . | 0.73 | . | .
CCN(CC)S(=O)(=O)c1ccc2c(c1)nc(CCC(=O)Nc1cccc(C(F)(F)F)c1)n2CC | i | -11.9 | -1.61 | 38.2 | -34.3
CC(=O)Nc1ccc(-c2csc(Nc3cccc(C)n3)n2)cc1 | i | 6.3 | -0.53 | 79.2* | .
CCN1CCC[C@H]1CNC(=O)c1c(O)c(Cl)cc(Cl)c1OC | . | -2.6 | 0.71 | . | .
Cc1ccc(C2CC(c3cccs3)=NN2C(=O)c2ccc(Br)o2)cc1 (configuration not stated) | i | 64.2* | 0.78 | 25.7 | -3.7
COc1ccc(Cn2c(O)c(C=Nc3ccc(O)cc3)c3ccccc3c2=O)cc1 | i | 64.5* | -0.46 | 94.1* | 39.3
CCOC(=O)C(=Cc1ccc(Br)cc1)C(=O)OCC | . | . | -1.34 | . | .
Cc1cc(C)c(C)c(OCC(=O)N2CCOCC2)c1 | i | -14.1 | . | 1.1 | 2.7
COc1ccc(/C=C\C(=O)CC(O)(c2ccccc2)C(F)(F)F)cc1 (configuration not stated) | i | 24.8 | -0.1 | 100.0* | -6.5
C=C(C)C1CC=C(C)/C(=N/NC(=O)c2ccc(NC(=O)CCC)cc2)C1 (configuration not stated) | i | 13.9 | 0.45 | 99.8* | 83.3*
CC(=O)NC(c1ccco1)c1ccc2cccnc2c1O (configuration not stated) | i | 32.5 | . | 98.2* | -46.7
O=C(c1cccs1)N1N=C(c2ccccc2)CC1c1ccccc1O (configuration not stated) | i | 43.7 | -0.32 | 31.8 | .
Cc1ccc(S(=O)(=O)N(C)C)cc1NC(=O)c1ccncc1 | i | -20.6 | 0.26 | -4.3 | .
NC(=S)N=Nc1c(O)n(Cc2ccccc2)c2ccccc12 | i | -6.5 | -0.82 | -5.6 | .
Cc1c(Cl)cccc1NC(=S)NCCc1ccccn1 | . | . | 0.33 | . | .
CC(C)CCn1nnnc1C(c1ccc(F)cc1)N1CCN(C(=O)c2ccco2)CC1 (configuration not stated) | i | 10.9 | -0.07 | 55.0* | 28.6
CNC(=O)C1CC(=O)N(CCCc2ccccc2)C(=Nc2ccccc2)S1 (configuration not stated) | i | 11.1 | 0.11 | 55.3* | -25.0
